Bioassay records: PubChem BioAssay, Sanford-Burnham Center for Chemical Genomics
tim23-1 inh = growth inhibitors of tim23-1 mutant yeast, primary screen, luminescence, uHTS. S. cerevisiae tim23-1 growth, BacTiter-Glo luminescence, 24 h. inhibition, % at 20 µM. 1.3% of 330,000 active. AID 463212, 2010;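 active = growth inhibition of the mutant yeast at or above 50%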;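 also: temperature-sensitive mutant grown at 25 °C; plate controls were DMSO-treated mutant yeast for no effect and medium wells lacking yeast for full effect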
NLRP3 yeast inh = NALP3 inflammasome inhibitors in reconstituted yeast, primary screen, luminescence, uHTS; Yeast reconstituted NLRP3/ASC/caspase-1, beta-gal luminescence, 24 h; inhibition, % at 10 µM; 0.39% of 330,000 active; AID 2825, 2010;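 active = inhibition of 50% or more; inactive = inhibition below 50%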;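 also: plate controls were induced DMSO wells for no effect and uninduced yeast grown without galactose for full effect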
NALP1 yeast inh = NALP1 inflammasome inhibitors in reconstituted yeast, colorimetric, S. cerevisiae, triplicate retest. S. cerevisiae NALP1/ASC/caspase-1 growth, X-gal OD620, 72 h. inhibition, % at 10 µM. 0.61% of 280,000 active. AID 2071, 2009; in the data active = inhibition mostly above about 24%, no sharp cut-off; inactive = mostly below about 32%
tim10-1 inh = growth inhibitors of tim10-1 mutant yeast, primary screen, luminescence, uHTS; S. cerevisiae tim10-1 ts strain growth, BacTiter-Glo, 24 h; inhibition, % at 20 µM; 2.2% of 330,000 active;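 active = inhibition of at least 40%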;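 also: mutant grown at 25 °C; 0% = DMSO wells with yeast and 100% = wells holding no yeast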
TIM10 inh = growth inhibitors of isogenic TIM10 control yeast, primary screen, counter-screen for tim10-1 yeast inhibitor project, luminescence, uHTS. S. cerevisiae TIM10 strain growth, BacTiter-Glo luminescence, 24 h. AID 463195, 2010. inhibition, % at 10 µM. 1.4% of 330,000 active;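 active = inhibition of 40% or more at the single tested concentration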;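 also: wild-type TIM10 isogenic control strain grown at permissive 25 °C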
tim10-1 confirm = growth inhibitors of tim10-1 mutant yeast, confirmation, single concentration, luminescence, S. cerevisiae; shares compounds with tim10-1 inh; 56% of 7,400 active; S. cerevisiae tim10-1 ts strain growth, BacTiter-Glo, 24 h; inhibition, % at 20 µM;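 active = inhibition of yeast growth at or above a set limit in either of two repeat tests at 20 µM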;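 also: tim10-1 mutant grown at permissive 25 °C to find synthetic lethal compounds; 0% = DMSO yeast wells and 100% = medium wells without yeast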
TIM10 conf = growth inhibitors of wild-type TIM10 yeast, confirmation, counter-screen for tim10-1 synthetic lethality project, single concentration, luminescence, S. cerevisiae | inhibition, % at 10 µM | S. cerevisiae tim10 strain growth, BacTiter-Glo luminescence, 24 h | 63% of 4,600 active | shares compounds with TIM10 inh;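 active = inhibition of yeast growth at or above a set limit in either of two replicates at 10 µM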;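 also: this counterscreen used the strain with wild-type TIM10; 0% = yeast with DMSO and 100% = medium wells lacking yeast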
tim23-1 confirm = tim23-1 mutant yeast growth inhibitors, confirmation, luminescence, single concentration | 83% of 4,400 active | S. cerevisiae tim23-1 growth, BacTiter-Glo luminescence, 24 h | AID 463218, 2010 | inhibition, % at 20 µM | shares compounds with tim23-1 inh;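 active = inhibition above about 39% in either of two replicate wells at 20 µM, limit read from the data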;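 also: temperature-sensitive tim23-1 mutant grown at 25 °C; 0% = DMSO wells with yeast and 100% = medium wells without yeast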
An asterisk follows results filed as active; x = no result given. Most compounds without a hit are left out; they make up all but 4% or so of the library.

SMILES | tim23-1 inh | NLRP3 yeast inh | NALP1 yeast inh | tim10-1 inh | TIM10 inh | tim10-1 confirm | tim23-1 confirm | others
CCN1CCc2nc3ccccc3c(C(=O)Nc3ccc(C#N)cc3)c2C1 | -6 | 6 | -6 | -1 | -11 | x | x
Cc1nc2ccccc2n1CCOc1ccccc1 | 11 | 28 | 19 | 11 | 5 | x | x
O=C(CN1CCN(Cc2ccccc2)CC1)N1CCCCCC1 | 5 | -7 | -10 | 3 | -8 | x | x
O=c1[nH]c(NCCO)nc2c1C1(CCCCC1)Cc1ccccc1-2 | 34 | 24 | 4 | 39 | 18 | x | x
S=c1[nH]nc(-c2ccc(Cl)cc2)n1/N=C/C=C/c1ccco1 | 51* | 1 | -3 | 45* | 36 | 29 | 38
COc1ccc(/C=C\c2nc(=O)c3ccccc3o2)cc1 | 78* | 12 | 11 | 55* | 42* | 46* | 71* | TIM10 conf=35*
O=c1cc(N2CCCCCC2)[nH]c(=O)n1-c1ccccc1Cl | -25 | 2 | 11 | 6 | 6 | x | x
Cc1ccc(S(=O)(=O)c2c(C)nn(C(C)(C)C)c2OC(=O)c2ccc(Br)o2)cc1 | 70* | 45 | 3 | 50* | 42* | 37* | 49* | TIM10 conf=35*
CCOc1cc(/C=C2\C(=O)N(c3cccc(C(F)(F)F)c3)C(=O)c3ccccc32)ccc1O | 65* | 3 | 0 | 42* | 30 | 34* | 47*
COc1ccc(N(C)S(=O)(=O)c2cccc(C(=O)N3CCN(S(=O)(=O)c4ccc(C)cc4)CC3)c2)cc1 | 9 | 30 | 12 | 9 | 13 | x | x
Cc1cc(C)n2nc(/C(C#N)=C/c3ccccn3)c(C#N)c2n1 | 52* | 32 | 19 | 62* | 51* | 58* | 75* | TIM10 conf=52*
O=c1c2cc(Cl)ccc2nc(-c2ccccc2)n1O | 59* | 40 | -27 | 48* | 15 | 6 | 64*
Cc1csc2nc(O)c(C(=O)NCC3CCCO3)c(=O)n12 (stereo not given) | 30 | 41 | x | 12 | 2 | x | x
Cc1[nH]c2ccc(C(=O)NCCCN(C)C3CCCCC3)cc2c1C | 11 | -3 | 21 | -5 | 5 | x | x
CC(OC(=O)Cn1cc(C(F)(F)F)ccc1=O)C(=O)N(C)c1ccccc1 (stereo not given) | -2 | -4 | x | -5 | -11 | x | x
COc1ccc(C(=O)CC(=O)C(=O)Nc2ccccc2Cl)cc1 | x | x | -12 | x | x | x | x
CC1(S(=O)(=O)O)CC(=O)c2ccccc2C1=O (stereo not given) | 67* | -7 | 13 | 41* | 32 | 28 | 63*
Cc1cc(OCCSc2nnc(-c3cccs3)n2C)ccc1Cl | 44 | 0 | 9 | 26 | 38 | x | x
COc1ccc(COC(=O)C2=C(C)NC(=O)NC2c2ccccc2)cc1 (stereo not given) | 8 | 2 | -5 | -8 | -4 | x | x
O=C(C1CCC(CNS(=O)(=O)c2cccs2)CC1)N1CCN(c2ccc(Cl)cc2)CC1 (stereo not given) | 8 | 8 | 9 | 24 | -3 | x | x
CCCNC(=O)c1ccc2c(c1)C1C3CCC(C3)C1C(c1ccccc1)N2 (stereo not given) | 53* | 1 | 25 | 47* | 37 | 44* | 57*
O=[N+]([O-])c1cncc([N+](=O)[O-])c1Nc1ccccc1Cl | 57* | -11 | -2 | 51* | 4 | 43* | 69*
O=S(=O)(Nc1ccc(Cl)cn1)c1ccc2c(c1)OCCO2 | 28 | 14 | x | 38 | 13 | x | x
CC(C)(C)N(Cc1ccccc1)C(=O)CCc1ccccc1 | 7 | -25 | 11 | 28 | 23 | x | x
CN(C)C(=O)c1cc(C(=O)c2ccccc2Cl)c[nH]1 | -9 | 0 | -3 | -8 | -8 | x | x
SMILES | tim23-1 inh | NLRP3 yeast inh | NALP1 yeast inh | tim10-1 inh | TIM10 inh | tim10-1 confirm | tim23-1 confirm | others
O=C(NCC1CC1)c1ccc2c3n(nc2c1)-c1ccc(Cl)cc1CO3 | 67* | 14 | x | 48* | 54* | 35* | 53* | TIM10 conf=57*
Cc1nc2ccccc2c(=O)n1-c1cccc(NC(=O)c2cccs2)c1 | 7 | -18 | x | 5 | 5 | x | x
O=C(Nc1cccc(Cl)c1)c1ccc(Cn2cc(Cl)cn2)cc1 | 68* | 50 | 40 | 60* | 73* | 47* | 76* | TIM10 conf=17
S=c1[nH]ncn1/N=C/c1cccc(Oc2ccccc2)c1 | 56* | 36 | -10 | 61* | 52* | 46* | 56* | TIM10 conf=0
Cc1ccc(C(=O)/C=C/c2cc(Br)cc(Br)c2O)o1 | 65* | 35 | 8 | 53* | 38 | 50* | 66*
CCc1cc2c(=O)nc3n(c2s1)Cc1ccccc1/C3=C(/O)c1ccccc1Cl | 66* | 17 | 12 | 59* | 35 | 42* | 40*
CCc1noc(C)c1C(=O)N(CC(C)C)c1c(N)n(Cc2ccccc2)c(=O)[nH]c1=O | -11 | 6 | x | 6 | -3 | x | x
Cc1ccc(/C=C2/NC(=O)N(c3ccccc3)C2=O)o1 | 14 | 2 | 0 | 7 | -5 | x | x
Cc1ccc(-c2cc(C(=O)N3N=C(C(F)F)CC3(O)C(F)F)c3ccccc3n2)cc1C (stereo not given) | 52* | 21 | -15 | 50* | 27 | 17 | 5
O=C(O)c1cccc(-c2ccc(/C=N/NC(=O)C3COc4ccccc4O3)o2)c1 (stereo not given) | 16 | 15 | -5 | -4 | -5 | x | x
COc1ccc(-c2nnc(N3CCOCC3)c3ccccc23)cc1 | 3 | 15 | -11 | -6 | -1 | x | x
COc1ccc(-c2nc3ccccc3c(=O)n2CCOc2c(C)cccc2C)cc1 | 6 | -10 | 24 | 9 | 10 | x | x
CN(C1CCCCC1)S(=O)(=O)c1cc2c(cc1Cl)NC(=O)CO2 | 51* | 21 | 1 | 47* | 6 | 7 | 34
O=[N+]([O-])c1ccc(N2CCN(S(=O)(=O)c3ccc4ccccc4c3)CC2)cc1NCC1CCCO1 (stereo not given) | 14 | 21 | 13 | 19 | 14 | x | x
O=C(CCc1ccc(Oc2cc([N+](=O)[O-])cc([N+](=O)[O-])c2)cc1)NC1CCCC1 | 27 | 0 | 4 | 37 | 36 | x | x
Cc1ccc(C(OCC(O)CNC(C)c2ccccc2)c2ccccc2)cc1 (stereo not given) | 54* | 21 | 15 | 62* | 59* | 61* | 39* | TIM10 conf=52*
COc1ccc(N=Nc2c(C)[nH]c3ccccc23)cc1 | 89* | 20 | x | 43* | 38 | 40* | 78*
COc1cccc(C(C(=O)NC2CCCC2)N(C(=O)CNC(=O)c2ccco2)c2cccnc2)c1 (stereo not given) | -3 | 8 | 18 | 12 | -19 | x | x
